TDP1 cell noCPT = qHTS for Inhibitors of human tyrosyl-DNA phosphodiesterase 1 (TDP1): qHTS in cells in absence of CPT. DT40 Tdp1-/- hTDP1 cells, no CPT, ATP luminescence, 48 h. Potency, µM (titrated, usually from 46.2 µM), inactives show at the top dose activity change, negative = growth inhibition, most hits filed as inhibitors. actives 15% (n = 420,000). AID 686978, 2013; note: % is set by controls: 0 for no effect and ±100 for the full control effect; nearly all actives have a fitted effect of over 55% in size
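No-CPT arm: Tdp1-/-;hTDP1 DT40 cells (400/well) plus compounds, incubated ≥48 hr at 37 °C. Readout CellTiter-Glo luminescence.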
TGFb inhibitor = inhibitors of TGF-b signaling; HepG2 CAGA-GFP TGF-b/SMAD3 reporter, GFP fluorescence, 18 h; TGF-beta stimulated, 500 pg/mL final; Potency, µM (titrated, usually from 46.1 µM), without a hit: top-dose activity, negative = inhibition, actives largely listed as inhibitors; actives 1.2% (n = 410,000); note: % is set by controls: 0 for no effect and ±100 for the full control effect; nearly all actives have a fitted effect of over 65% in size
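Per well, imaged GFP fluorescence of HEPG2 CAGA-GFP cells gives the signal; cells get compound, then TGF-beta (500 pg/mL final), 18 h at 37 degrees C; %Activity versus -TGF-beta and +DMSO controls.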
HepG2 tox = counter-screen for TGF-b inhibitors: cytotoxicity in HepG2 cells; HepG2 CAGA-GFP viability, ATP luminescence, 18 h; Potency, µM (highest dose often 46.1 µM), for the others: at the top dose activity change, negative = cytotoxicity, usual class: cytotoxic; actives 0.76% (n = 410,000)
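HepG2 CAGA-GFP cells (1000/well, DMEM with 1% FBS) received compound, then TGF-beta at 500 pg/mL final, and were incubated 18 hours at 37 degrees C. Viability was read by CellTiter-Glo luminescence. Media-only wells were set as complete cell-killing and DMSO as no toxicity.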
HT1080-NT tox = kills 2HG-producing HT-1080-NT fibrosarcoma cells. HT-1080-NT fibrosarcoma viability, CellTiter-Glo ATP luminescence, 48 h. AID 686970. Potency, µM (titrated, usually from 46.1 µM), for the others: top-dose activity, negative = less viability, hits mostly cytotoxic. actives 1.6% (n = 360,000);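 note: NT is the 2HG producing partner of a matched IDH1 knockdown line; 0% = DMSO-treated cells and -100% = media-only wells without cells; nearly all actives have a fitted effect of over 55% in size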
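Compounds were tested in concentration-response format on HT-1080-NT cells for 48 hours at 37 degrees C. Cell viability came from CellTiter-Glo luminescence; curves were classified by r2, response magnitude and activity.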
DT40 TDP1 CPT = growth inhibition of DT40 Tdp1-/-;hTDP1 cells with camptothecin (screen for TDP1 inhibitors). chicken DT40 Tdp1-/-;hTDP1 cells + 20 nM CPT, ATP luminescence, 48 h. Potency, µM (highest dose often 46.2 µM), for the others: at the highest dose activity change, negative = growth inhibition, usual class: inhibitors. actives 12% (n = 420,000). AID 686979; note: % is set by controls: 0 for no effect and ±100 for the full control effect; nearly all actives have a fitted effect of over 55% in size
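Chicken DT40 Tdp1-/- cells stably complemented with human TDP1 were seeded at 400 cells/well in medium containing 20 nM camptothecin, exposed to pin-transferred compounds, and grown at 37 °C for at least 48 hr. Viability was read as ATP luminescence.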
HT1080 IDH1KD tx = toxicity to HT-1080 IDH1 knockdown cells (counter line); Potency, µM (series often up to 46.1 µM), without a hit: top-dose activity, negative = toxicity, usual class: cytotoxic; HT-1080 IDH1 knockdown viability, ATP luminescence, 48 h; actives 2% (n = 360,000); AID 686971;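 note: 0% = DMSO wells and -100% = cell-free medium wells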
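After a 2 h attachment period, IDH1KD HT-1080 cells took pin-transferred compound for 48 h at 37 °C; ATP-based luminescence after 10 min room-temperature reagent incubation reported viability.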
Active calls of the source: *; u = inconclusive; x = not tested or not shown; ! = not confirmed by another sample; [ ] = remark or other dose. Compounds with a hit are over-represented: about 17% of the library has one in this group of screens. Calls come from the whole dose curve; as a rule, active = well fitted curve in the direction sought with a large enough effect; inconclusive = small, poorly fitted or top-dose-only effect, or another doubt; inactive = no such curve, though single readings can be large; an effect the other way counts as inactive or inconclusive. Potency is the fitted concentration of half-maximal effect.

SMILES | TDP1 cell noCPT | TGFb inhibitor | HepG2 tox | HT1080-NT tox | DT40 TDP1 CPT | HT1080 IDH1KD tx
O=C(COC(=O)CSc1ccc(F)cc1)NC1CCCCCC1 | -6% | 8% | 6% | 1%[9.24 µM] | u | 0%
CCCCCC1=C(C(=O)OC)C(C(=O)OCC)N(S(=O)(=O)C(F)(F)F)c2ccccc21 (configuration not stated) | 21µM* | u | -2% | 10% | u | 4%
CC(C)CN1C(Nc2ccccc2)=NC[C@@H]1C | 14% | 32% | 29% | 9% | 0% | 11%
CCCCC(=O)Nc1ccc(C(=O)NNC(=S)NC(=O)c2ccco2)cc1 | 23µM* | -24% | -1% | -11% | 13µM* | -14%
O=[N+]([O-])c1cc([N+](=O)[O-])c(Oc2cccc(Cl)c2Cl)cc1NN1CCCCC1 | u | 8% | 12% | 9% | 23µM* | 11%
COc1ncnc2c1ncn2CCCNCc1ccccn1 | -11% | -7% | -18% | -1% | 2% | 15%
CC(=O)c1cccc(CN2CCC(CO)(CCCc3ccccc3)CC2)c1 | 23µM* | 30% | 0% | 3% | u | 0%
O=C1[C@H](Cc2ccccc2)NC/C=C\C[C@@H](c2ccco2)N1Cc1ccccc1 | 14µM* | u | -19% | x | u | x
Cc1ccc(NC(=O)CSc2nncn3c2cc2sccc23)cc1F | u | u | -53% | x | -1% | x
C#CCNC(=O)C[C@@H]1C[C@@]2(C(=O)OCC)CCCC=C2N(CCCCCCCC)C1=O | 13µM* | x | x | u | 16µM* | u
Cc1ccc(C(C(=O)NCc2ccccc2)N(Cc2ccco2)C(=O)c2snc(C(N)=O)c2N)o1 (configuration not stated) | 15µM* | 0% | -6% | -3% | u | -1%
CC1CCN(CC(=O)Nc2ccc(Br)cc2[N+](=O)[O-])CC1 | u | 9% | -1% | 10% | u | 11%
Cc1cccc(N2CC(C(=O)Nc3nccs3)CC2=O)c1C (configuration not stated) | -7% | 4% | 7% | 14% | -3% | 13%
Cc1ccc(N2C(=O)C(Cl)=C(Nc3c(C)n(C)n(-c4ccccc4)c3=O)C2=O)cc1 | 13µM* | u | 1% | 0% | u | u
CCc1noc(C)c1C(=O)NCCN1C(=O)S/C(=C\c2ccccc2F)C1=O | 18µM* | 0% | -5% | 0% | 18µM* | 2%
O=C(CCCCn1c(=O)c2ccccc2n(Cc2ccc(F)cc2)c1=O)NCc1ccco1 | 15µM* | -1% | 1% | 18µM* | 16µM* | -15%[9.24 µM]
NC(=O)c1nsc(C(=O)N(c2ccccc2)C(C(=O)NCC2CCCO2)c2cccs2)c1N (configuration not stated) | 15µM* | 9% | 4% | 0% | 23µM* | 13%
CC(C)C(NC(=O)C1CCCCC1)C(=O)N1CCN(c2ccc(F)cc2)CC1 (configuration not stated) | 16µM* | -1% | -6% | 3% | 13µM* | 2%
COc1ccc(C(=O)N/C(=C\c2ccc(Cl)cc2)C(=O)NCCN2CCOCC2)cc1 | -1% | -2% | -4% | -2% | -15% | 2%
CN(C)c1ccc(/C=C/c2c(F)cnc3ccccc23)cc1 | 3.2µM* | u | -51% | x | 7.9µM* | x
O=C(CCCOC(=O)c1ccc(O)cc1O)c1ccc(Br)cc1 | 23µM* | u | -18% | -7% | u | 0%
C=CCOC(=O)Nc1snnc1C | 2% | 1% | 12% | 9% | 0% | 9%[9.24 µM]
COc1cc(OC)nc(Oc2cc(/C=N/O)ccc2OC)n1 | u | -11% | -5% | u | u | u
CC(=O)c1ccc2c(c1)N(CCCN1CCC(CCO)CC1)c1ccccc1S2 | u | 17% | -29% | x | 11µM*! | x
O=S(=O)(NCCCCCCc1ccccc1)c1cccc2c(Cl)cccc12 | u | x | x | x | 21µM* | x
SMILES | TDP1 cell noCPT | TGFb inhibitor | HepG2 tox | HT1080-NT tox | DT40 TDP1 CPT | HT1080 IDH1KD tx
CC(=O)N1N=C(c2ccc(C(C)(C)C)cc2)OC1(C)C | 10µM* | u | -54% | -18% | 15µM* | -18%
CCOc1ccc(N(CC(=O)NCc2ccc(F)cc2)C(=O)c2snc(C(N)=O)c2N)cc1 | -14% | -9% | -13% | -9% | 4% | -2%
COc1cccc(NC(=O)Nc2nnc([C@H]3C[C@H](O)[C@@H](CO)O3)s2)c1 | -3% | 7% | -10% | 10% | u | 23%
C(=N\N=C\c1ccccn1)/c1ccccn1 | -5% | -15% | -17% | 29% | 17% | 19%
COc1ccc(C(=O)c2c(C(F)(F)F)oc3c2C(=O)c2ccccc2C3=O)cc1 | 7.3µM* | u | 1.1µM* | 7.3µM* | 4.6µM* | 6.5µM*
Cc1ccc([N+](=O)[O-])cc1N=Nc1c(-c2ccc([N+](=O)[O-])cc2)[nH]n(C(N)=S)c1=O | 2.9µM* | 2.8µM* | -34% | u | 8.2µM* | u
CCCC(c1nnnn1Cc1cccs1)N1CCN(C)CC1 (configuration not stated) | -4% | -20% | -17% | -4% | 4% | 0%

Compound activity from PubChem BioAssay.
